# Laboratory results published in PubChem BioAssay (Tox21).
# Several values for one entry are separate records, joined by “and”; a condition that tells them apart may be missing. Identical values can stand only once. Results filed as inconclusive are left out. Where a call stands in place of a potency, no number is given. A number with no mark means an inactive call. Activity calls are given as the source filed them. The call rests on the fitted dose curve; in most records, active means well fitted inhibition curve with a large enough effect in the repeat runs; inconclusive means weak or mixed curves; inactive means no such curve, though single readings can be large or run the other way.
# Test: qHTS assay to identify small molecule antagonists of the thyroid receptor (TR) signaling pathway (AID 743065); further: nearly all actives have a fitted effect of over 55% in size
# Conditions: GH3.TRE-Luc, T3-stimulated luciferase inhibition, 23.5 h; series mostly up to 70.3 µM; activity, negative = inhibition: at the top concentration
# Description: U.S. Tox21 Program National Center for Advancing Translational Sciences [NCATS] NIH Chemical Genomics Center [NCGC] U.S. Environmental Protection Agency [EPA] National Institutes of Environmental Health Sciences [NIEHS] National Toxicology Program [NTP] U.S. Food and Drug Administration [FDA] Tox21 Assay Overview: Thyroid receptor (TR), a nuclear hormone receptor, plays an important role in development, proliferation, differentiation, metabolism, brain function, and cardiovascular system. […] To profile the Tox21 10K compound library in TR signaling, a cell-based GH3-TRE-Luc assay (GH3.TRE-Luc cell line, developed by the laboratory of Dr. Albertinka J. Murk, Wageningen University) was used to measure the inhibition of TR. GH3 (rat pituitary tumor) cells stably expressing a TR activity sensor consisting of two TR response elements and a luciferase reporter gene.
# Tox21 Assay Protocol Summary: GH3.TRE-Luc cells were dispensed at 1500 cells/4 uL/well into 1536-well white solid bottom plates using a Multidrop Combi dispenser (Thermo Fisher Scientific Inc., Waltham, MA). After the assay plates were incubated at 37 C for 4 hours, 23 nL of library compound or DMSO controls was transferred to the assay plates by a pintool station (Kalypsys, San Diego, CA), followed by addition of 1 ul of T3 (1 nM, final concentration in the wells) to stimulate TR transactivation. The assay plates were incubated at 37 C for 23.5 h, and then 1 uL of CellTiter-Fluor reagent (Promega, Madision, WI) of measuring cytotoxicity was added to each well using a Bioraptr Flying Reagent Dispenser (FRD) workstation (Beckman Coulter, Indianapolis, IN, USA). The plates were incubated at 37 C and 5% CO2 for additional 30 min, and fluorescence intensity was measured by a ViewLux plate reader (PerkinElmer, Shelton, CT). For measuring luciferase reporter gene activity, 4 uL of ONE-Glo Luciferase Assay reagent (Promega) was added to each well using a Bioraptr FRD (Beckman Coulter), followed by 30 min incubation at room temperature. The luminescence intensity of plates was recorded by a ViewLux plate reader (PerkinElmer, Shelton, CT).
# Potency means the concentration at half of the fitted maximal effect.
Structure (SMILES),Potency,"activity, negative = inhibition"
Nc1ccc(S(=O)(=O)Nc2cnc3ccccc3n2)cc1,inactive,
O=CCc1ccccc1,inactive,
CC(=O)c1ccccn1,inactive,
CC(=O)CC/C=C(\C)CCC=C(C)C,inactive,
CC1=CC2C3CC(C=C3C)C2C1 (stereo not given),,8.37%
S=C(NC1CCCCC1)NC1CCCCC1,inactive,
O=P(O)(O)O,inactive,
C=CC(C)(CCC=C(C)C)OC(C)=O (stereo not given),inactive,
COc1ccccc1/C=C/C=O,62.8 µM (active),
O=[N+]([O-])c1ccc2c(c1)Cc1ccccc1-2,inactive,
c1ccncc1,inactive,
Cc1ccc2c(n1)Oc1ccc(C(C)C(=O)OCC(=O)N(C)C)cc1C2 (stereo not given),inactive,
CCC(C)OC(=O)c1ccc(O)cc1 (stereo not given),inactive,
Cc1ccc(C)c(O)c1C,inactive,
Nc1ccc(Cl)cc1Cl,inactive,
Cc1[nH]c(=O)c(C#N)cc1-c1ccncc1,inactive,
CCC(C)(O)CCCC(C)C (stereo not given),inactive,
OC(CCl)CCl,inactive,
Clc1nc(Cl)c(Cl)c(Cl)c1Cl,inactive,
C[Si](C)(C)O[Si](C)(C)C,inactive,

Structure (SMILES),Potency,"activity, negative = inhibition"
CCC(C)CO (stereo not given),inactive,
CC(CCC(=O)O)(c1ccc(O)cc1)c1ccc(O)cc1,inactive,
c1cc(-c2ccncc2)ccn1,inactive,
c1ccc2c(c1)Oc1ccccc1S2,inactive,
O=CCCCC=O,inactive,
O=C(COc1ccc(Cl)cc1)N1CCN(Cc2ccc3c(c2)OCO3)CC1,,-6.14%
c1cc(N(CC2CO2)CC2CO2)ccc1OCC1CO1 (stereo not given),4.86 µM (active) and 3.86 µM (active),
CC(C)=CCC/C(C)=C\CO,inactive,
O=C1OC2(c3cc(Br)c(O)c(Br)c3Oc3c2cc(Br)c(O)c3Br)c2c(Cl)c(Cl)c(Cl)c(Cl)c21,54.5 µM (active) and 41.6 µM (active),
C=C(C)C(=O)OCCOC(=O)C(=C)C,inactive,
O=C1c2cccc(O)c2C(=O)c2c(O)cccc21,inactive,
C/C=C/C(=O)O,inactive,
c1ccc2cc(Nc3ccc(Nc4ccc5ccccc5c4)cc3)ccc2c1,inactive,
Cc1cc2nc3c(=O)[nH]c(=O)nc-3n(C[C@H](O)[C@H](O)[C@H](O)CO)c2cc1C,inactive,
O=C(/C=C/c1ccccc1)OCc1ccccc1,inactive,
CC(=O)Oc1ccccc1C(=O)Nc1ncc([N+](=O)[O-])s1,11.9 µM (active) and 7.85 µM (active),
CCCCOCCOCCO,inactive,
CCCCC(CC)COCC1CO1 (stereo not given),inactive,
CC(=O)C1(C)CC2=C(CCCC2(C)C)CC1C (stereo not given),,-13.4%
CC1=CCC(C(C)(C)O)CC1 (stereo not given),inactive,
